Assay results from the supplement of paper PMC13380429.

Key:
[1] = tested on: Vero E6 infected with SARS-CoV-2; experiment: morphology score (similarity to uninfected cells); higher = more like uninfected cells; conditions: 24 h
[2] = tested on: Vero E6 infected with SARS-CoV-2; experiment: SARS-CoV-2 infection rate relative to infected DMSO; higher = more infection, active = 60 or less; conditions: 24 h

Row | SMILES | morphology score [1] | SARS-CoV-2 infection rate [2]
1 | CC(=O)N[C@@H](Cc1ccc(O)cc1)C(=O)O [N-acetyl-tyrosine] (10 µM) | -0.058 | 114% (inactive)
2 | O=C(O)c1ccccc1-c1ccc(C(F)(F)F)cc1 [xenalipin] (10 µM) | 0.0335 | 102% (inactive)
3 | COc1ccc(-c2cc(=S)ss2)cc1 [anethole-trithione] (10 µM) | 0.0605 | 104% (inactive)
4 | Cc1[nH]nc(C(F)(F)F)c1Cc1sc2c(c1C(=O)N1C[C@](C)(O)CO1)c(=O)n(C)c(=O)n2C(C)C (10 µM) | 0.0405 | 101% (inactive)
5 | Cn1ncnc1COc1nn2c(-c3cc(F)ccc3F)nnc2cc1C(C)(C)C (10 µM) | 0.166 | 96.5% (inactive)
6 | NCCc1ccc(O)c(O)c1 [dopamine] (10 µM) | -0.112 | 100% (inactive)
7 | COc1cccc(OCCCN)c1-c1cc(Nc2cnc(C#N)cn2)n[nH]1 (10 µM) | -0.0952 | 103% (inactive)
8 | Cc1cc(O)ccc1Cl [chlorocresol] (10 µM) | 0.0498 | 95.5% (inactive)
9 | O=c1[nH]nc2c3c(cccc13)N=C(CN1Cc3ccccc3C1)N2 (10 µM) | 0.219 | 91% (inactive)
10 | CN(C)CCCN1c2ccccc2Sc2ccccc21 [promazine] (10 µM) | 0.41 | 91.5% (inactive)
11 | CC(C)n1nnc2cc(C(=O)O)ccc21 (10 µM) | 0.0496 | 102% (inactive)
12 | O=C1c2c(O)ccc(O)c2C(=O)c2c(NCCNCCO)ccc(NCCNCCO)c21 [mitoxantrone] (0.833333 µM) | -0.00869 | 108% (inactive)
13 | CC(C)(CO)Cc1cc(C(C)(C)C)c(O)c(C(C)(C)C)c1 (10 µM) | -0.127 | 108% (inactive)
14 | COc1ccc(C(=O)N2CCCC2=O)cc1 [aniracetam] (10 µM) | 0.0647 | 106% (inactive)
15 | Cc1cccc(/C=N/Nc2cc(N3CCOCC3)n3nc(-c4ccncc4)cc3n2)c1 (10 µM) | 0.261 | 50.5% (active)
16 | Cc1sc(C)c2c1CCC=C2c1c[nH]cn1 (10 µM) | 0.165 | 94% (inactive)
17 | C[C@H]1O[C@@H](Oc2c(-c3cc(O)c(O)c(O)c3)oc3cc(O)cc(O)c3c2=O)[C@@H](O)[C@@H](O)[C@@H]1O [myricitrin] (10 µM) | 0.147 | 103% (inactive)
18 | C[C@H](CCC(=O)O)[C@H]1CC[C@H]2[C@@H]3C[C@H](O)[C@@H]4C[C@H](O)CC[C@]4(C)[C@H]3CC[C@]12C [Hyodeoxycholic acid (HDCA)] (10 µM) | 0.109 | 102% (inactive)
19 | CCN(CC)CCNC(=O)c1cc(S(C)(=O)=O)ccc1OC [tiapride] (10 µM) | 0.0888 | 98% (inactive)
20 | CC(C)c1cc(C(=O)N2Cc3ccc(CN4CCN(C)CC4)cc3C2)c(O)cc1O (10 µM) | 0.185 | 118% (inactive)
21 | Cc1cc(C)cc(C(=O)NOCCCCCC(=O)NO)c1 (10 µM) | -0.485 | 124% (inactive)

Row | SMILES | morphology score [1] | SARS-CoV-2 infection rate [2]
22 | C[C@@H]1CC(=O)c2c(ccc3c2C(=O)c2cccc(O)c2C3=O)C1 [ochromycinone] (10 µM) | -0.0461 | 105% (inactive)
23 | CO[C@H](C(=O)[C@@H](O)[C@@H](C)O)[C@@H]1Cc2cc3cc(O[C@H]4C[C@@H](O[C@H]5C[C@@H](O)[C@H](O)[C@@H](C)O5)[C@@H](O)[C@@H](C)O4)c(C)c(O)c3c(O)c2C(=O)[C@H]1O[C@H]1C[C@@H](O[C@H]2C[C@@H](O[C@H]3C[C@](C)(O)[C@H](O)[C@@H](C)O3)[C@H](O)[C@@H](C)O2)[C@H](O)[C@@H](C)O1 [plicamycin] (10 µM) | -0.159 | 104% (inactive)
24 | Oc1ccc(/C=C/c2cc(O)cc(O)c2)cc1 [resveratrol] (10 µM) | 0.0102 | 104% (inactive)
25 | CC(=O)NCCCS(=O)(=O)O [acamprosate] (10 µM) | 0.0831 | 102% (inactive)
26 | CCN(CC)CCOCCOC(=O)C1(c2ccccc2)CCCC1 [carbetapentane] (10 µM) | 0.363 | 83% (inactive)
27 | N[C@@H]1c2cccnc2[C@H](OC(=O)N2CCC(n3c(=O)[nH]c4ncccc43)CC2)CC[C@H]1c1cccc(F)c1F [rimegepant] (10 µM) | 0.177 | 96.5% (inactive)
28 | Cc1c(O)c(=O)ccn1C [deferiprone] (10 µM) | -0.123 | 98% (inactive)
29 | Nc1ccc(S(=O)(=O)Nc2ccccn2)cc1 [sulfapyridine] (10 µM) | 0.0798 | 102% (inactive)
30 | Cc1cc(C)cc(C(=O)N(C)[C@H](Cc2ccc(-c3ccccc3)cc2)C(=O)N[C@@H](Cc2c[nH]c3ccccc23)C(=O)O)c1 (10 µM) | 0.0271 | 95% (inactive)
31 | O=C(/C=C/c1ccc(O)c(O)c1)c1ccc(O)cc1O [butein] (10 µM) | 0.256 | 106% (inactive)
32 | CC[C@H](C)[C@@H]1NC(=O)[C@H](Cc2ccc(O)cc2)NC(=O)[C@@H](N)CSSC[C@@H](C(=O)N2CCC[C@H]2C(=O)N[C@@H](CC(C)C)C(=O)NCC(N)=O)NC(=O)[C@H](CC(N)=O)NC(=O)[C@H](CCC(N)=O)NC1=O [oxytocin] (10 µM) | -0.0591 | 110% (inactive)
33 | COC(=O)Nc1ccc2[nH]cc(CCNC(C)=O)c2c1 (10 µM) | 0.0711 | 108% (inactive)
34 | O=C(O[C@H]1C[N+]2(CCCOc3ccccc3)CCC1CC2)C(O)(c1cccs1)c1cccs1 [aclidinium] (10 µM) | 0.136 | 100% (inactive)
35 | O=NN(CCCl)C(=O)NC1CCCCC1 [lomustine] (10 µM) | -0.0183 | 108% (inactive)
36 | CC(C)CCNC(=O)[C@H](CC(C)C)NC(=O)[C@H]1O[C@@H]1C(=O)O [loxistatin-acid] (10 µM) | 0.296 | 88% (inactive)
37 | Cc1ccc(-c2ccc(F)cc2COc2ccc(CCC(=O)O)cc2)cc1 (10 µM) | -0.174 | 100% (inactive)
38 | Cc1cn(-c2cc(NC(=O)c3ccc(C)c(Nc4nccc(-c5cccnc5)n4)c3)cc(C(F)(F)F)c2)cn1 [nilotinib] (10 µM) | 0.334 | 96.5% (inactive)
39 | CC(C)Oc1cccc(-n2c(CCc3c[nH]c4ccc(Br)cc34)nc3ccccc3c2=O)c1 (10 µM) | 0.149 | 93% (inactive)
40 | CO/N=C(\C(=O)N[C@@H]1C(=O)N2C(C(=O)O)=CCS[C@H]12)c1csc(N)n1 [ceftizoxim] (10 µM) | -0.0509 | 102% (inactive)
41 | COc1cccc(NC(=O)/C=C/c2ccc(Cl)cc2)c1 (10 µM) | -0.0484 | 99.5% (inactive)
42 | COc1ccc2cc1Oc1ccc(cc1)C[C@H]1c3c(cc4c(c3Oc3cc5c(cc3OC)CCN(C)[C@@H]5C2)OCO4)CCN1C [cepharanthine] (10 µM) | 0.461 | 77.5% (inactive)

Row | SMILES | morphology score [1] | SARS-CoV-2 infection rate [2]
43 | CN1c2ccccc2C(NCCCCCCC(=O)O)c2ccc(Cl)cc2S1(=O)=O (centres undefined) [tianeptine] (10 µM) | 0.237 | 104% (inactive)
44 | C[C@@H]1C[C@H]2[C@@H]3CCC4=CC(=O)C=C[C@]4(C)[C@@]3(F)[C@@H](O)C[C@]2(C)[C@@]1(O)C(=O)COP(=O)(O)O (10 µM) | 0.0439 | 99% (inactive)
45 | CC(C)CNc1nc(-c2cccc3ncccc23)cn2c(-c3ccc(C(=O)NC4CC4)cc3)cnc12 (10 µM) | -0.233 | 99.5% (inactive)
46 | c1ccc2c(c1)CCCc1cc(NCCN3CCOCC3)nnc1-2 (10 µM) | -0.11 | 116% (inactive)
47 | CCC[C@@]1(CCc2ccccc2)CC(O)=C([C@H](CC)c2cccc(NS(=O)(=O)c3ccc(C(F)(F)F)cn3)c2)C(=O)O1 [tipranavir] (10 µM) | 0.183 | 94.5% (inactive)
48 | COc1ccc2[nH]cc(C3=CCNCC3)c2c1 (10 µM) | 0.191 | 104% (inactive)
49 | C[C@@H]1O[C@@H]1P(=O)(O)O (10 µM) | 0.00316 | 104% (inactive)
50 | O=C(O)c1ccc(-n2nc(-c3ccccc3O)nc2-c2ccccc2O)cc1 [deferasirox] (0.833333 µM) | 0.0304 | 114% (inactive)
51 | NCC(CS(=O)(=O)O)c1ccc(Cl)cc1 (centres undefined) [saclofen] (10 µM) | 0.194 | 94.5% (inactive)
52 | CC(=O)C(=Cc1cc(O)c(O)c([N+](=O)[O-])c1)C(C)=O [nitecapone] (10 µM) | 0.103 | 102% (inactive)
53 | Nc1nc(-c2ccc(Cl)c(Cl)c2)c(-c2ccncc2)s1 (10 µM) | 0.37 | 99.5% (inactive)
54 | O=[N+]([O-])/C=C/c1ccc2c(c1)OCO2 [3,4-methylenedioxy-beta-nitrostyrene] (10 µM) | 0.58 | 41% (active)
55 | N#Cc1ccccc1OCC(O)CNCCNC(=O)Nc1ccccc1 (centres undefined) (10 µM) | -0.0291 | 109% (inactive)
56 | COc1ccncc1C(=O)NC(=O)Nc1ccc(-c2ccccc2)c(C(F)(F)F)c1 [S1P1-agonist-III] (10 µM) | -0.0188 | 100% (inactive)
57 | NCC(=O)N[C@@H](CCC(N)=O)C(=O)O (10 µM) | 0.0903 | 108% (inactive)
58 | Nc1ccc(S(=O)(=O)Nc2ccc(Cl)nn2)cc1 [sulfachlorpyridazine] (10 µM) | 0.104 | 108% (inactive)
59 | CN1CCN(c2ccc3[nH]c(-c4ccc5[nH]c(-c6ccc(O)cc6)nc5c4)nc3c2)CC1 [pibenzimol] (10 µM) | 0.0018 | 110% (inactive)
60 | Cc1cc(NC(=O)Nc2ccc(F)c(F)c2)n(-c2ccccc2)n1 (10 µM) | 0.105 | 102% (inactive)
61 | Fc1ccc(CNc2ncnc3ccc(F)cc23)cc1 [spautin-1] (10 µM) | -0.0451 | 117% (inactive)
62 | CN[C@@H](C)CCC=C(C)C [isometheptene-mucate] (10 µM) | -0.0576 | 109% (inactive)
